We go through eight molecules from PubChem BioAssay (Tox21).

Records with an inconclusive call do not appear. The source made the active and inactive calls. Unless noted, calls come from the whole dose curve; as a rule, active = well fitted curve in the direction sought with a large enough effect in the repeat runs; inconclusive = weak or mixed curves; inactive = no such curve, though single readings can be large; an effect the other way counts as inactive or inconclusive.

Assay [1] in a line: qHTS assay for small molecules that induce genotoxicity in human embryonic kidney cells expressing luciferase-tagged ATAD5 (AID 651632). Note: nearly all actives have a fitted effect of over 15% in size. The gist of the method: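 Concentration-response screen for ATAD5 upregulation in HEK293T luciferase reporter cells; 16 hr treatment at 37C, then luminescence after 30 min with Amplite at room temperature.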
For orientation: qHTS replaces the single test concentration by a dilution series.

The nature of assay [2]: qHTS assay for small molecule agonists of the p53 signaling pathway - cell viability (AID 651633; calls by dose curve;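 note: p53RE-bla HCT reporter cells with a stable beta-lactamase p53 reporter; series mostly up to about 83 µM; nearly all actives have a fitted effect of over 30% in size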). The essentials:
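p53RE-bla cells were treated with compound for 16 hours at 37 C. Cytotoxicity was then measured as CellTiter-Glo luminescence after 30 min at room temperature.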

Assay [3] can be described thus: qHTS assay for small molecules that induce genotoxicity in human embryonic kidney cells expressing luciferase-tagged ATAD5 - cell viability (AID 651634; calls by dose curve; note: nearly all actives have a fitted effect of over 25% in size). The essentials: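 15.5 hr compound or vehicle exposure of HEK293T cells expressing luciferase-tagged ATAD5 at 37C; live-cell protease activity is read by fluorescence after 30 min of CellTiter-Fluor.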
Assay [4] in a line: qHTS assay for small molecule disruptors of the mitochondrial membrane potential - cell viability (AID 720634; calls by dose curve;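 note: human HepG2 liver cancer cells; series mostly up to about 83 µM; nearly all actives have a fitted effect of over 20% in size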). The essentials: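 In this qHTS format, HepG2 cells plated overnight were pinned with compound, incubated 1 hr, and assayed for ATP luminescence with CellTiter-Glo after m-MPI dye addition.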
Assay [5] can be described thus: qHTS assay to test for compound auto fluorescence at 590 nm (red) in HepG2 cells (AID 720674). The essentials: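 HepG2 cells, 2,000 per well in MEM with 10% FBS, attached overnight at 37 C, then got 23 nL compound or DMSO. After 1 hr at 37 C, 5% CO2, red fluorescence was read at 540/590 nm against Rose Bengal sodium as reference.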
Assay [6] in a line: qHTS assay to test for compound auto fluorescence at 535 nm (green) in HepG2 cells (AID 720675).
Assay [7] can be described thus: qHTS assay to test for compound auto fluorescence at 590 nm (red) in HEK293 cells (AID 720679). The essentials:
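Red-channel autofluorescence (Ex/Em 540/590 nm; Rose Bengal sodium reference) was measured after overnight 37C, 5% CO2 exposure of attached HEK293 cells, 2,000 per well in medium with 10% dialyzed FBS.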

The nature of assay [8]: qHTS assay to test for compound auto fluorescence at 460 nm (blue) in HEK293 cell free culture (AID 720681). The gist of the method: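 Compounds were added to cell-free DMEM with 10% FBS and fluorescence read directly. The blue channel used 405 nm excitation and 460 nm emission, with triamterene as the reference fluorophore.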
Assay [9] can be described thus: qHTS assay to test for compound auto fluorescence at 535 nm (green) in HEK293 cell free culture (AID 720682). The gist of the method:
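No cells present: wells hold DMEM supplemented with 10% FBS, into which compound or vehicle is pinned. Green emission is then recorded (485 nm excitation, 535 nm emission) and scaled to fluorescein.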

Assay [10] can be described thus: qHTS assay to test for compound auto fluorescence at 590 nm (red) in HEK293 cell free culture (AID 720683). The essentials:
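Cell-free wells of DMEM with 10% FBS received compound, and intrinsic fluorescence was read at excitation/emission 540/590 nm. Values expressed as equivalence to Rose Bengal sodium.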

A short description of assay [11]: qHTS assay to test for compound auto fluorescence at 590 nm (red) in HepG2 cell free culture (AID 720684). The essentials:
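Auto fluorescence equivalency versus Rose Bengal sodium, red channel Ex/Em 540/590 nm; compounds in cell-free MEM/10% FBS; DMSO vehicle control.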

The nature of assay [12]: qHTS assay to test for compound auto fluorescence at 460 nm (blue) in HepG2 cell free culture (AID 720685). The essentials: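 Cell-free plates of MEM plus 10% FBS received 23 nL compound or DMSO vehicle; blue-channel (405/460 nm) intensity scored against triamterene as reference fluorophore.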
Assay [13] in a line: qHTS assay to test for compound auto fluorescence at 535 nm (green) in HepG2 cell free culture (AID 720686).
Assay [14] in a line: qHTS assay to test for compound auto fluorescence at 460 nm (blue) in HepG2 cells (AID 720687). The gist of the method:
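HepG2 cells in MEM with 10% FBS, attached overnight at 37 C, were exposed to compound or DMSO for 1 hr at 37 C, 5% CO2. Blue fluorescence was read at 405/460 nm, with triamterene as reference fluorophore.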

Assay [15] concerns the target Glucocorticoid receptor (Homo sapiens) (UniProt P04150). Nature of the assay: qHTS assay to identify small molecule agonists of the glucocorticoid receptor (GR) signaling pathway (AID 720691; active = well fitted activation curve with a large enough effect in the signal ratio in the repeat runs, not every such curve was filed as active; the % refers to the signal ratio). The essentials:
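Measures GR pathway activation through a GRE-beta-lactamase reporter stably integrated in HeLa cells, with 18 h compound treatment at 37 C and fluorescence detection using a FRET substrate.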

Assay [16] can be described thus: qHTS assay to test for compound auto fluorescence at 460 nm (blue) in HEK293 cells (AID 720678). The essentials: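 Blue-channel (Ex/Em 405/460 nm) intensity measured in HEK293 cultures after overnight compound exposure at 37C; signal expressed relative to triamterene. Cells plated 2,000 per well in 10% dialyzed FBS medium and allowed 4-5 hr to attach.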
Assay [17] in a line: qHTS assay to test for compound auto fluorescence at 535 nm (green) in HEK293 cells (AID 720680).
For assay [18], the target named is Glucocorticoid receptor (Homo sapiens) (UniProt P04150). In words: qHTS assay to identify small molecule antagonists of the glucocorticoid receptor (GR) signaling pathway (AID 720692; active = well fitted inhibition curve with a large enough effect in the signal ratio in the repeat runs, not every such curve was filed as active; the % refers to the signal ratio). The gist of the method: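 Tox21 10K library screened in concentration-response for blockade of dexamethasone (5 nM final)-induced GRE-bla reporter activity in HeLa cells; 18 h treatment, fluorescence read.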
Chain of Glucocorticoid receptor (Homo sapiens) (P04150 whole entry, looked up): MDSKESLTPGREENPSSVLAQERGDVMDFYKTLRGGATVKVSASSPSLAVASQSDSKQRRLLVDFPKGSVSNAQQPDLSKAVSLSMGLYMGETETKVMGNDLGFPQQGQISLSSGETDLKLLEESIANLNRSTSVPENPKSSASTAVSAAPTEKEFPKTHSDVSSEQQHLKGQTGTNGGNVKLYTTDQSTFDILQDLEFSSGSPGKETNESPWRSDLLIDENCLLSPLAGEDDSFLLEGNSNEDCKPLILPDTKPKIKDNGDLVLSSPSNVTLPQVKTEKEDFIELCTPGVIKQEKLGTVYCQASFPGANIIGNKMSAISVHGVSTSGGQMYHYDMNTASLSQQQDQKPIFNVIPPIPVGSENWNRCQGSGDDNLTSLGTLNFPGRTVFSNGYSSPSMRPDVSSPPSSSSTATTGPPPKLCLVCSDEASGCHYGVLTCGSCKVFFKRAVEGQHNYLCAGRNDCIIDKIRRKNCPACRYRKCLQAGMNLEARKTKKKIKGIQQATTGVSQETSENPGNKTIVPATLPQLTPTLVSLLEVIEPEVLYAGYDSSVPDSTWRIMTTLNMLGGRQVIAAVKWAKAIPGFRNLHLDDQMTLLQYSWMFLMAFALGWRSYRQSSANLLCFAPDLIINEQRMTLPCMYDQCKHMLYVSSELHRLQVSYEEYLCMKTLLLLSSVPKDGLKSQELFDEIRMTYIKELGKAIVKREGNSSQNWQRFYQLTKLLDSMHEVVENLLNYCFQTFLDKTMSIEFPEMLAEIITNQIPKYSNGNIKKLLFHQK

Assay [19] is described as follows: qHTS assay for small molecule disruptors of the mitochondrial membrane potential (AID 720635). Note: potency is the fitted concentration of half-maximal effect. The gist of the method:
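HepG2 cells exposed to compound 1 hr at 37C, then Mito-MPS dye 30 min. Ratio read of aggregate (540/590 nm) versus monomer (490/535 nm) fluorescence.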

In the case of `CC(CCc1ccccc1)NC(C)C(O)c1ccc(O)cc1` (stereo not given), the Potency result in assay [1], in assay [2], in assay [3] and in assay [4] was “inactive” each time. Moreover, the molecule was called inactive in assay [5], in assay [6], in assay [7], in assay [8], in [9] and in [10]. The molecule was called inactive in [11], in [12], in assay [13], in assay [14] and in assay [15].
For `COc1ncc(F)c2nc(S(=O)(=O)Nc3c(F)cccc3F)nn12`, the Potency entry in [1], in [2], in [3], in [4] and in assay [18] was “inactive” throughout. Also, the result in assay [5], in assay [6], in [16], in assay [7], in assay [17] and in [8] was inactive. For the same molecule, the molecule was called inactive in [9], in assay [10], in assay [11], in assay [12], in assay [13] and in assay [14]. Also, in [15], the call was inactive.
On to `CCC1(c2ccccc2)C(=O)NC(=O)NC1=O`, for which the Potency result in assay [1], in [2], in assay [3] and in assay [4] was “inactive” in each case. Besides, the result in assay [5], in assay [6], in assay [16], in assay [7], in assay [8] and in [9] was inactive. For the same molecule, the molecule was called inactive in assay [10], in assay [11], in assay [12], in assay [13] and in assay [14].
On to `C[N+](=O)[O-]`, for which the Potency entry in assay [1], in assay [2], in assay [3] and in [19] was “inactive” in each case. In addition, the molecule was classed as inactive in assay [5], in assay [6], in [16], in assay [7], in assay [17] and in assay [8]. The molecule was called inactive in assay [9], in assay [10], in assay [11], in assay [12], in assay [13] and in [14]. In assay [15], the call was inactive.
`CC1(C)C(=O)NC(=O)NC1=O`: the Potency result in assay [1], in [2], in assay [3], in assay [4], in assay [19] and in assay [18] was “inactive” throughout. The molecule was classed as inactive in assay [5], in assay [6], in [16], in assay [7], in assay [17] and in assay [8]. Also, the outcome in assay [9], in assay [10], in assay [11], in [12], in [13] and in [14] was inactive. Moreover, the outcome in assay [15] was inactive.
On to `COC(C)(C)C`, for which the Potency result in assay [1], in assay [2], in assay [3] and in assay [19] was “inactive” throughout. Besides, the molecule was classed as inactive in assay [5], in [6], in assay [16], in assay [7], in assay [17] and in assay [8]. Also, the call in [9], in assay [10], in [11], in [12], in assay [13] and in assay [14] was inactive.
`Cc1cc(C)nc(Nc2ccccc2)n1`: the Potency result in [1], in assay [2], in assay [3], in assay [4] and in assay [18] was “inactive” in each case. Besides, the molecule was called inactive in assay [5], in assay [6], in [16], in assay [7], in assay [17] and in assay [8]. Further, the outcome in [10], in [11], in [13], in assay [14] and in assay [15] was inactive.
For `CC1CCCCC1NC(=O)Nc1ccccc1` (stereo not given), the Potency entry in [1], in assay [2], in [3], in assay [4] and in assay [18] was “inactive” each time. Also, the Potency in assay [19] was 21.7 µM (active). Also, the call in assay [5], in assay [6], in [16], in assay [7], in assay [17] and in assay [8] was inactive. The call in [9], in assay [10], in assay [11], in assay [12], in assay [13] and in [14] was inactive. For the same molecule, the molecule was classed as inactive in assay [15].
